Common to all, as to test: log2 ratio of Biotin-Ahx-Ub-VS probe labelling (fragment/DMSO); higher = less target engagement (more negative = stronger competition), active = hit call of the paper (q ≤ 0.05, log2 ratio ≤ -1)
Common to all, as to details: compound concentration: 200 uM; treatment time: 3 h

In one test the target is UniProt O00507. The method in brief:
(§1)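 Triplicate samples of HEK293T lysate, 495 µg each, received fragment at 200 µM or vehicle for 3 h, followed by Biotin-Ahx-Ub-VS (0.5 µM final) for 1 h. After NeutrAvidin enrichment of labelled DUBs and LysC/trypsin digestion, peptides were run by diaPASEF LC-MS/MS. The values are average log2 fragment/vehicle ratios from global-median-normalised Spectronaut label-free quantities, tested by unpaired t-test on proteins having ≥2 unique peptides.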

A further test deals with UniProt P51784. The method in brief: as §1
Chain of UniProt P51784 (P51784 whole entry): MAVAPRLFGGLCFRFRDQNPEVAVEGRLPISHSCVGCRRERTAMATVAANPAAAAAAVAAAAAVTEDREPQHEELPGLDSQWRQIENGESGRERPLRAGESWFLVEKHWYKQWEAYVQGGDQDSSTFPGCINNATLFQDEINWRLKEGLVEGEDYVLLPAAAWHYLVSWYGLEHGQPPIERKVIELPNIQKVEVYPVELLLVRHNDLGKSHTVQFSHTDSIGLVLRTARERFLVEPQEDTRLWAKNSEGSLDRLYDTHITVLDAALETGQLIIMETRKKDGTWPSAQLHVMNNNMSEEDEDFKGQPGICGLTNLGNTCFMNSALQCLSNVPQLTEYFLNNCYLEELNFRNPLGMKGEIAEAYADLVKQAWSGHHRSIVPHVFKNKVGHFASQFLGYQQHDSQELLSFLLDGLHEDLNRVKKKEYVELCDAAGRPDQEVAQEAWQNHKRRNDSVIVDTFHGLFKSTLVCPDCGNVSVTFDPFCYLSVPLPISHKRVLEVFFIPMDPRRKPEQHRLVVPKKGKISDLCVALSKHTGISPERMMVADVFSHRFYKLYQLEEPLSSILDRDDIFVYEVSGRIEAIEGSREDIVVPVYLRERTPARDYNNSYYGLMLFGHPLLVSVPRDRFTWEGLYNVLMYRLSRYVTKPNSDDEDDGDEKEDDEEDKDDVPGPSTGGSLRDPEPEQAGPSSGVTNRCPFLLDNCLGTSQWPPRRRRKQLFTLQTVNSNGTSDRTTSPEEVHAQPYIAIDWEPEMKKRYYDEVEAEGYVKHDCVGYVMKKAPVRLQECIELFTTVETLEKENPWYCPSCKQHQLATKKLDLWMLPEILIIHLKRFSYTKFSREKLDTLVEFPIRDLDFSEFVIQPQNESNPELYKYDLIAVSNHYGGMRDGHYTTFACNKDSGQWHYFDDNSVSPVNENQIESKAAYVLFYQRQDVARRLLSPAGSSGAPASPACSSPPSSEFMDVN
Another test has as its target T1, UniProt Q5T2D3.
T1 sequence (whole entry): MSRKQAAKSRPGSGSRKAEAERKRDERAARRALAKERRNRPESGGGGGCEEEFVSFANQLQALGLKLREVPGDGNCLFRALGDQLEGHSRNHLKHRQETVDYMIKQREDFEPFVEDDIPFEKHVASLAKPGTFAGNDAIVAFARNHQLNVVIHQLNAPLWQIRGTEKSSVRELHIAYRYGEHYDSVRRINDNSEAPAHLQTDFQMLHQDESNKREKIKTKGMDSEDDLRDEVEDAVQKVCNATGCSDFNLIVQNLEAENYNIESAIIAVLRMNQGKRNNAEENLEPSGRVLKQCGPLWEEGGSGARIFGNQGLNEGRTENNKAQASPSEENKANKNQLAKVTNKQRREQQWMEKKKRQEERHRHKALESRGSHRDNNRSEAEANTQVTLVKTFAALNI
The gist of the method:
as §1

A further test addresses T2, UniProt Q8TE49.
T2 sequence (whole entry): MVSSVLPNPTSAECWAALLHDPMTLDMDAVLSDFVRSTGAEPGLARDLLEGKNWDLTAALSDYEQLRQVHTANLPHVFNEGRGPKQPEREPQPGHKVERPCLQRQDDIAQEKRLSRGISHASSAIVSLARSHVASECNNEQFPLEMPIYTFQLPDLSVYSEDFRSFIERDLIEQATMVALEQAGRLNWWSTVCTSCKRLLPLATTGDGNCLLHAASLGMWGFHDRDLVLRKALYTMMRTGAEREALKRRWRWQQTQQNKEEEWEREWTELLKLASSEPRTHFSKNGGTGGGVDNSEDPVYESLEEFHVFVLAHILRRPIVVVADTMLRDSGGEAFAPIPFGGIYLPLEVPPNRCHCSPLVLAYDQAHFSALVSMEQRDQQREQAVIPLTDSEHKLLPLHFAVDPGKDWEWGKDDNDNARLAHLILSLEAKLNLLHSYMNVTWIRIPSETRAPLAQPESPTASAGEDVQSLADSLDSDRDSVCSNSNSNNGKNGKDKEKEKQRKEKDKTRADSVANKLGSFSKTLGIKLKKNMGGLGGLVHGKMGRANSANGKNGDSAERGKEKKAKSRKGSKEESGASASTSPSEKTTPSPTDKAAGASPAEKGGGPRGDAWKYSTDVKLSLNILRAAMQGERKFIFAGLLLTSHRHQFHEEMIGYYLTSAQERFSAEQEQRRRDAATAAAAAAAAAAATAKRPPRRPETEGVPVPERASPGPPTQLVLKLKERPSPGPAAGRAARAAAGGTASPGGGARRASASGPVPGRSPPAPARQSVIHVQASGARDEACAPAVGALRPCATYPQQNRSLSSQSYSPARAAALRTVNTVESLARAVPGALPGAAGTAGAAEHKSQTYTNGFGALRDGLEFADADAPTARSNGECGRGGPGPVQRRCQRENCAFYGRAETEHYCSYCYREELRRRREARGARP
The gist of the method:
as §1

For the next test, the target named is T3, UniProt Q9P2H5.
T3 sequence (whole entry): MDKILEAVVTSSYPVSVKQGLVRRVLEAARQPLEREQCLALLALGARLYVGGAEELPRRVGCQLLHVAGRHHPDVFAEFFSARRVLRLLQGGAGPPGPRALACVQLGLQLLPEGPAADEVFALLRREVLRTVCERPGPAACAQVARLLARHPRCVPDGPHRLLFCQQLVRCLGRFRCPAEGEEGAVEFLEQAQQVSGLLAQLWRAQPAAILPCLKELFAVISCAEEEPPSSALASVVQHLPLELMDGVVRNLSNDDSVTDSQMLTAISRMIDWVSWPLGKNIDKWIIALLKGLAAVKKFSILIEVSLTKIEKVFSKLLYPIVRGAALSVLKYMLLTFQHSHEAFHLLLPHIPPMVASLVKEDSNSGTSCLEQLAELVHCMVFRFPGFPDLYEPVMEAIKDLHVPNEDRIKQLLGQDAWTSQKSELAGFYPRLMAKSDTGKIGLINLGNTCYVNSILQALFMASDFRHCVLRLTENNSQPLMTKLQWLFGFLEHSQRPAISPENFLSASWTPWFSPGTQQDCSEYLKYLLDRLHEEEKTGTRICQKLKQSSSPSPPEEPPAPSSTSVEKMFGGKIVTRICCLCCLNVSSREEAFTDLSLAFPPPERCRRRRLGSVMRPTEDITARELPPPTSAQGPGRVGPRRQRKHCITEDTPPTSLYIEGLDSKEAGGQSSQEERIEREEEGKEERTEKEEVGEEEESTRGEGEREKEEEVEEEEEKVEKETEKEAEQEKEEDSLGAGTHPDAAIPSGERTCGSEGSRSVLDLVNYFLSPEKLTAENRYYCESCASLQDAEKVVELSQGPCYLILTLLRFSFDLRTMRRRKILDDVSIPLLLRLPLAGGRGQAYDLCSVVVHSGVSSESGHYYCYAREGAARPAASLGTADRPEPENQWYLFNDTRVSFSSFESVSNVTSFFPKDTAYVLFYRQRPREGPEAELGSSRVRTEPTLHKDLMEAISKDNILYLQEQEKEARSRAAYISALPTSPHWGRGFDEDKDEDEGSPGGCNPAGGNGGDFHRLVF
The method in brief: as §1

For a further test, the target named is T4, UniProt Q9UGI0.
T4 sequence (whole entry): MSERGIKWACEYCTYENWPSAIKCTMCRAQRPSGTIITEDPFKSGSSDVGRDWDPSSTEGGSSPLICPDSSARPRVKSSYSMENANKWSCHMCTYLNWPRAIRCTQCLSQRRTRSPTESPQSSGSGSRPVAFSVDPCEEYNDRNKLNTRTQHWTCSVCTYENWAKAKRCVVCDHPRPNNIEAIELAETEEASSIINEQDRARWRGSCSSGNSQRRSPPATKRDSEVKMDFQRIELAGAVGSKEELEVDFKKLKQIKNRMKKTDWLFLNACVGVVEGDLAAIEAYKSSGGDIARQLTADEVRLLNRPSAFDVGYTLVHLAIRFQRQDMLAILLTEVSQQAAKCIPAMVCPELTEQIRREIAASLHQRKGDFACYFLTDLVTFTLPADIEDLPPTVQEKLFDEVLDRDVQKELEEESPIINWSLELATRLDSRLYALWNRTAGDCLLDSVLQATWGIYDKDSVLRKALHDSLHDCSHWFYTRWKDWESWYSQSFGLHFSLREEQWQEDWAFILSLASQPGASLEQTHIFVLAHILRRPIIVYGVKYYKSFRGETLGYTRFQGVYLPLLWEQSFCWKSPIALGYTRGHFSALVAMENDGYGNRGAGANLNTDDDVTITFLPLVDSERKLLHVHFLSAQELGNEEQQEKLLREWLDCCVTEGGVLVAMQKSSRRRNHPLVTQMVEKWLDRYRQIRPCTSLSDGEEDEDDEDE
The gist of the method:
as §1

The next test concerns the target T5, YOD1 (UniProt Q5VVQ6).
T5 sequence (whole entry): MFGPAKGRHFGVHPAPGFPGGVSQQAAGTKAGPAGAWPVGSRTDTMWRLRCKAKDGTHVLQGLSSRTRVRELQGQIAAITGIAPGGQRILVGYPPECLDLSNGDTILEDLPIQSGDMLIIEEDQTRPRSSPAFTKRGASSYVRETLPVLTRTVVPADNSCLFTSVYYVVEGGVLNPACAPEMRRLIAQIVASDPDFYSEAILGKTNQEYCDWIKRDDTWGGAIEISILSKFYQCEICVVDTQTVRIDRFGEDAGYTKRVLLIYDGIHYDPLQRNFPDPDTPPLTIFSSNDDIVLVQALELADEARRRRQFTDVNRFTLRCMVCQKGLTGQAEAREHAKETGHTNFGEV
The gist of the method: as §1

Ten compounds from the supplement of paper PMC11732987, “Enantioselective OTUD7B fragment discovery through chemoproteomics screening and high-throughput optimisation” (Communications Chemistry, 2025) can be followed below.

SMILES strings stand for the structures. Values without a mark were called inactive.

Chain of UniProt O00507 (O00507 whole entry, the tested form may be a part): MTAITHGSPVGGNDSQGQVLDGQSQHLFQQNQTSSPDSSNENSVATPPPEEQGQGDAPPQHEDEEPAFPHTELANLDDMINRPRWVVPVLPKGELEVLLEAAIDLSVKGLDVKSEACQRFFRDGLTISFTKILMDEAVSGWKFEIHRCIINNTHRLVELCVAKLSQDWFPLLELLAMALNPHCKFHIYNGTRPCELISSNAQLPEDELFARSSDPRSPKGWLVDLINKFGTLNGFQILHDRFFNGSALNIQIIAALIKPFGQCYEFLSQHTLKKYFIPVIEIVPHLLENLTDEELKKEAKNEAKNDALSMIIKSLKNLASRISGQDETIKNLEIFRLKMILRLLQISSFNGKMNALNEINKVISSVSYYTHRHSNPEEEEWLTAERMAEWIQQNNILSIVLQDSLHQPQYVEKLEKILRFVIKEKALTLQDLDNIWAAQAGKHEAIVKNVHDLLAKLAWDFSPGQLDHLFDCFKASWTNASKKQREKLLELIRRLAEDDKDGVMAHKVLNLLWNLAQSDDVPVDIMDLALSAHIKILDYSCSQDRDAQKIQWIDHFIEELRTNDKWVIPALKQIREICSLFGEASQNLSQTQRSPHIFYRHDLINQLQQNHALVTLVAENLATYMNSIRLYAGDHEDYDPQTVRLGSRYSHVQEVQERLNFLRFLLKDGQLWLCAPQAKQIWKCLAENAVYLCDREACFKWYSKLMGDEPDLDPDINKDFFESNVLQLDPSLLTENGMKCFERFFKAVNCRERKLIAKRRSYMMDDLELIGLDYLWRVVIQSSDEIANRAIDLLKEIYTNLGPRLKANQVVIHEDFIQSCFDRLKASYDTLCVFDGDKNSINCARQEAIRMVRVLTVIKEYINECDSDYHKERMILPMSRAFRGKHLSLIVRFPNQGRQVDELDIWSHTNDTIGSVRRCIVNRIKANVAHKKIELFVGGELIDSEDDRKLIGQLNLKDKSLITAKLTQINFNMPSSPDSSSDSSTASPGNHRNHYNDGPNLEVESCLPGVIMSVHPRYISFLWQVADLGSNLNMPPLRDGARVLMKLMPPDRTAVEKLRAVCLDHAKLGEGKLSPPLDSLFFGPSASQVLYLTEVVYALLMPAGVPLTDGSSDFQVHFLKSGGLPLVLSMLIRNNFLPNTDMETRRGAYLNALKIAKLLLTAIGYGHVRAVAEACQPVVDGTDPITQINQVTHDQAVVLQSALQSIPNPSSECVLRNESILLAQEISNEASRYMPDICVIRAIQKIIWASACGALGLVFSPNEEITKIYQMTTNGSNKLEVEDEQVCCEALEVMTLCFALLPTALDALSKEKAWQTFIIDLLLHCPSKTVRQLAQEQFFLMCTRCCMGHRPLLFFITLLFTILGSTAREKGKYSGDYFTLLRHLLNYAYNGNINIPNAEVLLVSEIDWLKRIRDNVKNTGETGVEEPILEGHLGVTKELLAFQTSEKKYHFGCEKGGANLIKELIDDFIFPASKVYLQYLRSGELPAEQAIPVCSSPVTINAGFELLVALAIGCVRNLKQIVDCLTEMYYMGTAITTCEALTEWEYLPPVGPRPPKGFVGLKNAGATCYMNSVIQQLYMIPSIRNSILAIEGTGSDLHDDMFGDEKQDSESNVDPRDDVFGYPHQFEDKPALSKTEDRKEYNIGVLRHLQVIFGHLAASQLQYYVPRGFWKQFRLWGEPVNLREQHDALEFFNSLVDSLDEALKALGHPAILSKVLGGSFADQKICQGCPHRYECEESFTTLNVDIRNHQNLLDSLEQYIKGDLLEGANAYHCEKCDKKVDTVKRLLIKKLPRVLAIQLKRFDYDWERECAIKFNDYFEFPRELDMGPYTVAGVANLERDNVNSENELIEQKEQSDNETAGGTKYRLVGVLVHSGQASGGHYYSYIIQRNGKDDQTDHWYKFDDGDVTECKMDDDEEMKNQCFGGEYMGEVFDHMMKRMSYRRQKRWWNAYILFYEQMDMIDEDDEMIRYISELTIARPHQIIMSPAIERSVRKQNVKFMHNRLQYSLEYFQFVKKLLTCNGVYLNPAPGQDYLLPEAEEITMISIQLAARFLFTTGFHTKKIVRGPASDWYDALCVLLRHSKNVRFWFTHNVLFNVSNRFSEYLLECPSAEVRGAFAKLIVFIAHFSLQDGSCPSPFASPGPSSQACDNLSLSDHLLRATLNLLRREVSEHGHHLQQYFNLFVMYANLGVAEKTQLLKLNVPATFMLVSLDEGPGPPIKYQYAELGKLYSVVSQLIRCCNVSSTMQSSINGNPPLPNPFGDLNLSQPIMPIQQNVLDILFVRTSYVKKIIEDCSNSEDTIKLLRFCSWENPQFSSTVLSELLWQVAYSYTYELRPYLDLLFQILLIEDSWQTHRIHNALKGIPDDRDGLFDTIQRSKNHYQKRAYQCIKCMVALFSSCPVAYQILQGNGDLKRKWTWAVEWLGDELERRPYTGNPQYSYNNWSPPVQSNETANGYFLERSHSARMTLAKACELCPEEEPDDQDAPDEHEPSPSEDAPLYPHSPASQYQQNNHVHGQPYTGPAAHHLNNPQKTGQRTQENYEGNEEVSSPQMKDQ

With `COCC1C=CCCN1C(=O)CCl` (stereo not given), the “log2 ratio of Biotin-Ahx-Ub-VS probe labelling” value (shortened to “log2 ratio”) with UniProt O00507 was -0.284; with UniProt P51784, -0.0747; in the test with UniProt Q5T2D3 it was -0.118; in the test with UniProt Q8TE49, -0.259; with UniProt Q9P2H5, -0.0309; with UniProt Q9UGI0, -1.01 (active). For the same compound, the “log2 ratio” value with YOD1 is -0.0106.

`O=C(CCl)N1CCC2(CCC(O)CC2)CC1`: the “log2 ratio” value was 0.0905 in the test with UniProt O00507; 0.0738 with UniProt P51784; -0.238 with UniProt Q5T2D3; -0.64 with UniProt Q8TE49; -0.118 with UniProt Q9P2H5; -0.316 with UniProt Q9UGI0. The “log2 ratio” value with YOD1 is 0.0256.

Regarding `O=C(CCl)N1CCOCC1C1CC1` (stereo not given), the “log2 ratio” value was -0.0511 in the test with UniProt O00507; 0.141 with UniProt P51784; -0.288 in the test with UniProt Q5T2D3; -0.663 with UniProt Q8TE49; -0.279 with UniProt Q9P2H5; -0.344 with UniProt Q9UGI0. The “log2 ratio” value in the test with YOD1 was -0.172.

`Cc1ccc(N(C(=O)CCl)C2C=CS(=O)(=O)C2)cc1` (stereo not given): the “log2 ratio” value with UniProt O00507 was 0.428; in the test with UniProt P51784, 0.0438; with UniProt Q5T2D3, 0.136; in the test with UniProt Q8TE49 it was -0.0818; with UniProt Q9P2H5, -0.196; with UniProt Q9UGI0, -0.0234. Further, the “log2 ratio” value in the test with YOD1 was 0.412.

For the compound `Cc1cccc(C)c1NC(=O)CCl`, the “log2 ratio” value was -0.138 in the test with UniProt O00507; -0.081 with UniProt P51784; -0.377 with UniProt Q5T2D3; -0.358 with UniProt Q8TE49; -0.0602 with UniProt Q9P2H5; -0.323 with UniProt Q9UGI0. Further, the “log2 ratio” value with YOD1 was -0.344.

Turning to `O=C(CCl)N1CCCN(C(=O)c2ccc(Cl)cc2)CC1`, the “log2 ratio” value is -0.381 with UniProt O00507; -0.139 with UniProt P51784; -0.134 with UniProt Q5T2D3; -0.265 in the test with UniProt Q8TE49; -0.166 with UniProt Q9P2H5; -0.84 with UniProt Q9UGI0. Moreover, in the test with YOD1, the “log2 ratio” value is -0.417.

In the case of `O=C(CCl)Nc1nc(-c2cccs2)cs1`, the “log2 ratio” value was -0.168 with UniProt O00507; 0.104 with UniProt P51784; -0.239 with UniProt Q5T2D3; -0.68 in the test with UniProt Q8TE49; -0.138 with UniProt Q9P2H5; -2.34 (active) with UniProt Q9UGI0. Moreover, in the test with YOD1, the “log2 ratio” value was 0.237.

As for `Cc1cccc(C(CNC(=O)CCl)N2CCOCC2)c1.Cl` (stereo not given), the “log2 ratio” value is 0.29 with UniProt O00507; -0.0777 with UniProt P51784; -0.329 in the test with UniProt Q5T2D3; -0.249 with UniProt Q8TE49; -0.237 in the test with UniProt Q9P2H5; 0.0449 with UniProt Q9UGI0. Further, in the test with YOD1, the “log2 ratio” value was -0.28.

As for `O=C(CCl)N1CCc2ccccc2C(O)C1` (stereo not given), the “log2 ratio” value with UniProt O00507 is -0.255; in the test with UniProt P51784 it was -0.0328; in the test with UniProt Q5T2D3, -0.418; with UniProt Q8TE49 it was -0.836; in the test with UniProt Q9P2H5 it was 0.153; with UniProt Q9UGI0 it was -1.86 (active). In the test with YOD1, the “log2 ratio” value is -0.325.

As for `O=C(O)C1Cc2ccccc2CN1C(=O)CCl` (stereo not given), the “log2 ratio” value is -0.298 with UniProt O00507; -0.0646 with UniProt P51784; -0.268 with UniProt Q5T2D3; -0.664 with UniProt Q8TE49; -0.394 with UniProt Q9P2H5; -0.642 in the test with UniProt Q9UGI0. Moreover, the “log2 ratio” value with YOD1 is -0.0629.
